AHR act = activates the human aryl hydrocarbon receptor. P35869. AHR-responsive luciferase reporter cells, luminescence. activation, % at 5 µM. 320,000 tested, 2.5% active; in the data active means activation above about 47%;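 further: 0% = vehicle wells and 100% = reference agonist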
ssDAF12 agonist = activators of S. stercoralis DAF-12 nuclear receptor | HEK293 ssDAF-12/GRIP1 lit1-tk-luc reporter, luminescence; % of 3 µM dafachronic acid response | activation, % at 6.8 µM | 370,000 tested, 1% active | AID 652126;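 active means activation above the mean over all tested compounds plus 3 SD, cut at about 0.9% in these data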;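 further: 0% = DMSO-only wells and 100% = 3 µM delta7-dafachronic acid wells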
hcDAF-12 act = activates DAF-12 receptor from parasite H. contortus; HEK293 hcDAF-12 lit1-tk-luc reporter, luminescence; 0% DMSO, 100% Δ7-dafachronic acid; activation, % at 6.8 µM; 370,000 tested, 1.4% active; AID 652067;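 active means activation above the mean of all tested compounds plus 3 SD, cut at about 5.5% in these data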;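 further: 100% = response to 3 µM Δ7-dafachronic acid high control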
DAX1 inh-1 = inhibits human nuclear receptor DAX1 | AID 504766 | HEK293 Gal4-DAX1 luciferase reporter, luminescence | 340,000 tested, 0.99% active | P51843 | inhibition, % at 6.75 µM;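 active means inhibition above the mean over all tested compounds plus 3 SD, cut at about 4.2% in these data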;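 further: 0% = DAX1-transfected cells with DMSO and 100% = empty-vector control cells with DMSO; inhibition shows as a rise in luminescence from relieved DAX1 repression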
Target sequence (P51843 207-470 limits assumed): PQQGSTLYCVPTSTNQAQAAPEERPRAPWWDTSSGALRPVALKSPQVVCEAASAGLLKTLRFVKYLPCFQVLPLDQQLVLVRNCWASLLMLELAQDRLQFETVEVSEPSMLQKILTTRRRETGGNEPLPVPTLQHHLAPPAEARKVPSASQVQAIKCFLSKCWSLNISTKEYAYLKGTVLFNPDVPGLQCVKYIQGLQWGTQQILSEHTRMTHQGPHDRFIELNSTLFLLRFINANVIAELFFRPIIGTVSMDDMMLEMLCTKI
DAX1 inh-2 = inhibitors of DAX1 repression of SF-1 activated StAR promoter | HEK293T StAR-luciferase reporter, SF-1/DAX-1 repression relief | inhibition, % at 6.8 µM | 370,000 tested, 1.1% active | AID 652010;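 active means inhibition above the mean over all tested compounds plus 3 SD, cut at about 3.6% in these data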;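 further: 0% = DAX-1 cells with DMSO and 100% = cells lacking DAX-1 with DMSO; higher inhibition means more luminescence from relief of DAX-1 repression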
hgDAF-12 ag = agonists of H. glycines DAF-12 nuclear receptor; 370,000 tested, 1.8% active; HEK293 GAL4-hgDAF12 UAS-luciferase reporter, agonist luminescence; normalized to butyrate control; AID 687014; activation, % at 6.8 µM;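 active means activation above a cutoff set at the mean of all screened compounds plus 3 SD, cut at about 10% in these data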;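 further: 0% = DMSO wells and 100% = sodium butyrate wells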
An asterisk follows results filed as active. Only some compounds are listed: those with a hit (about 5.7% of all), similar ones and a draw of the others.

O=C(COC(=O)COc1ccc(Cl)cc1)Nc1ccc(F)c([N+](=O)[O-])c1 was read as AHR act -3, ssDAF12 agonist -1, hcDAF-12 act 0, DAX1 inh-1 0, DAX1 inh-2 0 and hgDAF-12 ag 3.
For COc1cccc(NC(=S)NC(=O)Cc2ccccc2)c1 the results were AHR act 7, ssDAF12 agonist -1, hcDAF-12 act 0, DAX1 inh-1 5.6*, DAX1 inh-2 0 and hgDAF-12 ag 1.
`Oc1ccccc1/C=N/Nc1cccc2cccnc12` gave AHR act 30, ssDAF12 agonist 1, hcDAF-12 act 2, DAX1 inh-1 2, DAX1 inh-2 2 and hgDAF-12 ag 1.
O=C(Nc1cccc(Cl)c1)NC1CC2CCC(C1)N2Cc1cccs1 (centres undefined) was read as AHR act 5, ssDAF12 agonist -1, hcDAF-12 act 0, DAX1 inh-1 4.6*, DAX1 inh-2 1 and hgDAF-12 ag 0.
COc1cc(NC(=O)c2ccnc(N)c2)cc(C(=O)Nc2cccc(C(F)(F)F)c2)c1 was read as AHR act 12, ssDAF12 agonist -2, hcDAF-12 act 0, DAX1 inh-1 0, DAX1 inh-2 -1 and hgDAF-12 ag -1.
For Cn1ccc(-c2ccccc2)c(C#N)c1=O the results were AHR act 1, ssDAF12 agonist -1, hcDAF-12 act -1, DAX1 inh-1 0, DAX1 inh-2 -1 and hgDAF-12 ag -2.
CCOc1ccc2nc(SCC(=O)c3cccs3)sc2c1 was read as AHR act 28, ssDAF12 agonist 1, hcDAF-12 act 4, DAX1 inh-1 3, DAX1 inh-2 2 and hgDAF-12 ag 12*.
`O=C(CCNC(=O)c1ccccc1)N=Nc1c(O)[nH]c2ccccc12` gave AHR act 3, ssDAF12 agonist 21*, hcDAF-12 act 1, DAX1 inh-2 1 and hgDAF-12 ag -2.
For O=C(Cc1cn2ccsc2n1)NCc1ccccc1 the results were AHR act -2, ssDAF12 agonist 0, hcDAF-12 act 6.0*, DAX1 inh-1 0, DAX1 inh-2 0 and hgDAF-12 ag 3.
COC(=O)\C(C(C)=O)=C(/C=C/C=C/N(C)C)N(C)C was read as AHR act 1, ssDAF12 agonist -1, hcDAF-12 act 0, DAX1 inh-1 1, DAX1 inh-2 0 and hgDAF-12 ag 0.
CCC(C(=O)NCCCN1CCN(CCCNC(=O)C(CC)c2ccccc2)CC1)c1ccccc1 (centres undefined) was read as AHR act -1, ssDAF12 agonist -1, hcDAF-12 act -1, DAX1 inh-1 2, DAX1 inh-2 0 and hgDAF-12 ag 2.
O=C(Nc1nnc(-c2ccco2)o1)C1CC1 was read as AHR act -2, ssDAF12 agonist -1, hcDAF-12 act 6.4*, DAX1 inh-1 0, DAX1 inh-2 0 and hgDAF-12 ag 0.
Cc1cc(/C=C(/C#N)c2nc3ccccc3[nH]2)c(C)n1-c1cccc([N+](=O)[O-])c1 was read as AHR act -5, ssDAF12 agonist -3, hcDAF-12 act -3, DAX1 inh-1 -2, DAX1 inh-2 -3 and hgDAF-12 ag -5.
For Cc1cc(Nc2cnc3ccccc3n2)n(-c2ccccc2)n1 the results were AHR act 10, ssDAF12 agonist 1.9*, hcDAF-12 act 4, DAX1 inh-1 0, DAX1 inh-2 -1 and hgDAF-12 ag 0.
`CCOC(=O)c1c(C)oc2c(CC(=O)c3ccccc3)c(Cl)c(O)c(O)c12` gave AHR act 0, ssDAF12 agonist -2, hcDAF-12 act 0, DAX1 inh-1 0, DAX1 inh-2 0 and hgDAF-12 ag -2.
For CCOC(=O)c1sc(-c2ccc(Br)cc2)cc1N the results were AHR act -9, ssDAF12 agonist 1, hcDAF-12 act 4, DAX1 inh-1 2, DAX1 inh-2 3 and hgDAF-12 ag 11*.
For CC(NS(=O)(=O)CCNC(=O)c1ccccc1)c1ccccc1 (centres undefined) the results were AHR act -1, ssDAF12 agonist 0, hcDAF-12 act 0, DAX1 inh-1 0, DAX1 inh-2 1 and hgDAF-12 ag 0.
CC(=O)c1c(C)[nH]c(C(=O)CN2C(=O)NC3(CCCCC3)C2=O)c1C was read as ssDAF12 agonist -1, hcDAF-12 act -2, DAX1 inh-1 0, DAX1 inh-2 4.1* and hgDAF-12 ag 0.
Screening O=C(c1cnc2sccn2c1=O)N1CCc2ccccc2C1 returned AHR act 11, ssDAF12 agonist 0, hcDAF-12 act 3, DAX1 inh-1 -1, DAX1 inh-2 1 and hgDAF-12 ag 1.
O=C(NCCCN1CCOCC1)c1cc(-c2ccc(O)cc2)on1 was read as AHR act 0, ssDAF12 agonist 0, hcDAF-12 act 2, DAX1 inh-1 2, DAX1 inh-2 1 and hgDAF-12 ag 8.
`Cc1nccc2[nH]c(=O)c(C(=O)NC3CCCCC3C)cc12` (centres undefined) gave AHR act 20, ssDAF12 agonist -2, hcDAF-12 act -2, DAX1 inh-1 0, DAX1 inh-2 0 and hgDAF-12 ag -1.
CCCn1nc(C(=O)Nc2nc(-c3ccccn3)cs2)c2ccccc2c1=O was read as AHR act 17, ssDAF12 agonist -2, hcDAF-12 act -1, DAX1 inh-1 -1, DAX1 inh-2 -4 and hgDAF-12 ag 2.
For COc1ccc(Nc2nc(N)nc(CSC(=S)N3CCN(C)CC3)n2)cc1 the results were AHR act 17, ssDAF12 agonist 5.4*, hcDAF-12 act 0, DAX1 inh-1 2, DAX1 inh-2 -1 and hgDAF-12 ag 4.
Screening O=C(Nc1ccccc1)N1CCC(=S)Nc2ccccc21 returned AHR act 0, ssDAF12 agonist -2, hcDAF-12 act 1, DAX1 inh-1 -1, DAX1 inh-2 0 and hgDAF-12 ag -2.
Screening COc1ccc(N(C(=O)c2cccc([N+](=O)[O-])c2)S(=O)(=O)c2cccs2)cc1 returned AHR act -1, ssDAF12 agonist -1, hcDAF-12 act 0, DAX1 inh-1 5.1*, DAX1 inh-2 -1 and hgDAF-12 ag -1.
Nc1ccccc1C(=O)N/N=C1/C2CN3CCN(C2)CC1(Cc1ccccc1)C3 was read as AHR act 11, ssDAF12 agonist 0, hcDAF-12 act 2, DAX1 inh-1 4.5*, DAX1 inh-2 2 and hgDAF-12 ag 8.
Screening Cc1cccc(NC(=O)c2cccc(C(=O)Nc3cccc(C)c3)n2)c1 returned AHR act 4, ssDAF12 agonist -1, hcDAF-12 act 1, DAX1 inh-1 1, DAX1 inh-2 0 and hgDAF-12 ag -2.
Cc1cc(Nc2ccc(F)cc2F)n2nc(C)nc2n1 was read as AHR act 0, ssDAF12 agonist 0, hcDAF-12 act 4, DAX1 inh-1 4.9*, DAX1 inh-2 1 and hgDAF-12 ag 2.
